Assay results as given in PubChem BioAssay AID1159580 (chemical genetic matrix, 2015).
Screen size: about 5,500 compounds; about 2,000 (36%) were called active. Inconclusive results (about 18%) are left out. No stated cut-off is given here; in the data, active means normalized growth mostly below about 0.91 (no sharp cut-off); inconclusive means no clear call, values can overlap the other calls; inactive means mostly above about 0.92. The list shows a part of the results.

Assay: chemical genetic growth profiling, strain panel (AID 1159580);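 further: tested at 20 µM; growth read once vehicle control cultures reached saturation at 30 °C; 1 = growth at the plate median or of vehicle wells; lower values mean less growth of the strain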
Conditions: S. cerevisiae deletion strains, growth OD
[1] = locus YPL241C, strain CIN2, active compounds read low
[2] = locus YAL013W, strain DEP1, active compounds read low
[3] = locus YBR229C, strain ROT2, active compounds read low
[4] = locus YDL101C, strain DUN1, active compounds read low
[5] = locus YDR150W, strain NUM1, active compounds read low
[6] = locus YEL061C, strain CIN8, active compounds read low
[7] = locus YGR078C, strain PAC10, active compounds read low
[8] = locus YHR030C, strain SLT2, active compounds read low
[9] = locus YHR087W, strain rtc3, active compounds read low
[10] = locus YJL187C, strain SWE1, active compounds read low
[11] = locus YJR043C, strain POL32, active compounds read low
[12] = locus YJR075W, strain HOC1, active compounds read low
[13] = locus YKL190W, strain CNB1, active compounds read low
[14] = locus YLR039C, strain RIC1, active compounds read low
[15] = locus YLR058C, strain SHM2 (second series), active compounds read low
[16] = locus YLR085C, strain ARP6, active compounds read low
[17] = locus YLR262C, strain YPT6, active compounds read low
[18] = locus YML094W, strain GIM5, active compounds read low
[19] = locus YMR219W, strain ESC1, active compounds read low
[20] = locus YMR263W, strain SAP30, active compounds read low
[21] = locus YNL153C, strain GIM3, active compounds read low
[22] = locus YNL298W, strain CLA4 (second series), active compounds read low
[23] = locus YNL322C, strain KRE1, active compounds read low
[24] = locus YNR030W, strain Alg12, active compounds read low
[25] = locus YOL006C, strain TOP1, active compounds read low
[26] = locus YPL055C, strain LGE1, active compounds read low
[27] = locus YPR135W, strain CTF4, active compounds read low

Measured: normalized growth

N#CC(C#N)=Cc1ccc([N+](=O)[O-])c(O)c1
inactive: locus YAL040C, strain CLN3, active compounds read low 1.04 | locus YCL061C, strain MRC1 (second series), active compounds read low 0.991 | locus YDR363W, strain ESC2, active compounds read low 0.968 | locus YER002W, strain NOP16, active compounds read low 0.956 | locus YMR307W, strain GAS1, active compounds read low 1.01 | locus YNL128W, strain TEP1, active compounds read low 0.966 | locus YNL175C, strain NOP13, active compounds read low 0.953 | locus YNL197C, strain WHI3, active compounds read low 0.955 | locus YNL224C, strain SQS1, active compounds read low 0.988 | locus YOR083W, strain WHI5 (second series), active compounds read low 0.992 | [1] 0.988

N#Cc1ccc([N+](=O)[O-])s1
active: [2] 0.726 | [3] 0.446 | [4] 0.201 | locus YDL134C, strain PPH21, active compounds read low 0.0493 | [5] 0.681 | [6] 0.194 | [7] 0.385 | [8] 0.0826 | [9] 0.379 | [10] 0.261 | [11] 0.564 | [12] 0.198 | [13] 0.0802 | [14] 0.346 | [15] 0.461 | [16] 0.121 | [17] 0.588 | [18] 0.271 | [19] 0.7 | [20] 0.46 | [21] 0.382 | [22] 0.105 | [24] 0.096 | [25] 0.115 | [26] 0.547 | [1] 0.0815 | [27] 0.186
inactive: locus YGR229C, strain SMI1, active compounds read low 0.992 | [23] 1.01

O=C1CCCc2c1nc(-c1ccccc1)n2O
inactive: [2] 1 | [3] 1 | [4] 1.03 | [5] 0.966 | [6] 1.05 | [7] 1 | [8] 1.05 | [9] 0.999 | [10] 1.02 | [11] 0.995 | [12] 1.01 | [13] 1 | [14] 1.04 | [15] 1.03 | [16] 0.998 | [17] 1.06 | [18] 1.01 | [19] 1.01 | [20] 0.999 | [21] 1.03 | [22] 0.993 | [23] 1.01 | [24] 1.01 | [25] 0.999 | [26] 0.905 | [1] 1.02 | [27] 1
